# From PubChem BioAssay
# Shown are actives, neighbours in structure and some others; about 3.6% of the full set was active somewhere.
# VDR inhibitor: inhibitors of human vitamin D receptor | Potency, µM, for inactives: max response, negative = inhibition, actives largely listed as inhibitors | actives 0.93% (n = 400,000) | VDR-SRC2-3 peptide fluorescence polarization, 2 h | P11473 | AID 504847; note: potency is the fitted concentration of half-maximal effect; % is set by controls: 0 for no effect and ±100 for the full control effect
#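 Two reagent solutions held at 4 deg C in the dark were dispensed, compounds pinned at 23 nl, and the mixture incubated 2 h at room temperature. Read-out: fluorescence polarization of VDR–SRC2-3 peptide binding.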
# Rango release inh: inhibitors of RanGTP-induced Rango-importin beta complex dissociation; Biochemical FRET Rango-importin beta, RanGTP-induced dissociation; O95149+P62826; actives 0.071% (n = 340,000); AID 540253; Potency, µM (doses to about 46.1 µM), for the others: at the highest dose activity change, negative = inhibition; calls by dose curve; note: potency is the fitted concentration of half-maximal effect; % of control where 0% means no effect; nearly all actives have a fitted effect of over 45% in size
#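 Quantitative HTS using a FRET biosensor: 0.1 uM Rango, 0.25 uM importin beta, 0.6 uM Ran, 2 mM GTP, 0.2 uM RCC1 final, PBS with DTT, Tween-20 and BSA. Post-read taken 45 min after Ran addition.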
# PI5P4Ka inh: inhibitors of human PI5P4K alpha | P48426 | PI5P4Kalpha enzyme, ADP-Glo luminescence, 60 min; hits give low values | max response, % | actives 1.2% (n = 330,000); active = max response of -50% or lower; inconclusive = between -30% and -50%; inactive = -30% or higher; note: value at the top dose of about 77 µM; % is set by controls: 0 for no effect and ±100 for the full control effect
#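 qHTS, 1536-well: enzyme/substrate mix, compound by pin tool, 5 microM ATP final; RT 60 min; ADP-Glo reagents 1 (45 min) then 2 (30 min); luminescence.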
# GCN5L2 inh: GCN5L2 (KAT2A) acetyltransferase inhibition. Potency, µM (doses to about 58.9 µM), inactives show top-dose activity change, negative = inhibition, most hits filed as inhibitors. Q92830. GCN5L2 HAT assay, ThioGlo1 CoA-SH fluorescence. AID 504327. actives 0.21% (n = 390,000); note: potency is the fitted concentration of half-maximal effect; % is set by controls: 0 for no effect and ±100 for the full control effect
#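 Compounds, pin-transferred from DMSO stocks, meet 20nM GCN5L2 for 15 min before the reaction begins with H3(1-25) peptide (75uM) and acetyl-CoA (70uM). Thiol-reactive ThioGlo1 reports CoA release over 20 min at room temperature.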
# Rango-impB inh: Rango-importin beta binding inhibition | Potency, µM (series often up to 92.2 µM), without a hit: top-dose inhibition of complex formation | Q14974 | Rango CFP/YFP FRET sensor + importin beta, 45 min | actives 0.031% (n = 340,000); calls by dose curve;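 note: potency is the fitted concentration of half-maximal effect; 0% = DMSO wells and 100% = buffer wells lacking importin beta; nearly all actives have a fitted effect of over 15% in size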
#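 Inhibition scored from the CFP 486 nm/YFP 530 nm FRET ratio 45 min after adding 0.125 microM importin beta to 50 nM Rango biosensor preincubated 5 min with compound (room temperature, PBS with DTT, Tween-20, BSA). No-importin wells as positive control.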
# PLK1 PBD inh: PLK1 (human) polo-box domain binding inhibition; AID 720504; Plk1 PBD binding of FITC phosphopeptide, fluorescence polarization; Potency, µM, for inactives: max response, negative = inhibition, actives largely listed as inhibitors; actives 2.8% (n = 360,000); note: potency is the fitted concentration of half-maximal effect; series mostly up to about 57 µM; % is set by controls: 0 for no effect and ±100 for the full control effect; nearly all actives have a fitted effect of over 65% in size
# Target sequence (P53350 whole entry, looked up, the tested form may be a part): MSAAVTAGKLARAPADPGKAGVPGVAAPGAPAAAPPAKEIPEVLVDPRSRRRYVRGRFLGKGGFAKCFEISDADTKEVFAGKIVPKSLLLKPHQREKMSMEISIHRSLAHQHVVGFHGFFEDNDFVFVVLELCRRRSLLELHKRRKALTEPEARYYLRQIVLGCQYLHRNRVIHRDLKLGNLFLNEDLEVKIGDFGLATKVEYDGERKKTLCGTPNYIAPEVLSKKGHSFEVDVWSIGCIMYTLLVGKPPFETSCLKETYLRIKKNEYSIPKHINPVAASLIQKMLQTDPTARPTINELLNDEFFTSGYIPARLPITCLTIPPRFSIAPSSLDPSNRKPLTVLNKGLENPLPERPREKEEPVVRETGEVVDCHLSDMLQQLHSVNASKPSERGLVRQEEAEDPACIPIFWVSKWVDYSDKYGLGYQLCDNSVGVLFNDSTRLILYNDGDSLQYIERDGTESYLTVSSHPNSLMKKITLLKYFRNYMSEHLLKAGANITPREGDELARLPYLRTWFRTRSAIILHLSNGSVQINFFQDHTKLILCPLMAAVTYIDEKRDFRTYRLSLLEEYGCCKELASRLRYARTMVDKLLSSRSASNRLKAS
# USP1 UbRho: validation of human USP1/UAF1 inhibitors; shares compounds with VDR inhibitor; Potency, µM (highest dose often 114 µM), for the others: at the top dose activity change, negative = inhibition, usual class: inhibitors; AID 540327; Ub-Rhodamine cleavage, fluorescence kinetic read; actives 50% (n = 50)
# VDR confirm: inhibits human vitamin D receptor, primary hit validation | shares compounds with VDR inhibitor | VDR-coactivator inhibition assay, qHTS confirmation | Potency, µM, actives largely listed as inhibitors | actives 89% (n = 840) | AID 602199; note: potency is the fitted concentration of half-maximal effect
# VDR FP fluor: confirmation of human VDR-coactivator binding inhibitors, fluorescein label; AID 602200; actives 48% (n = 840); VDR-coactivator binding, fluorescein fluorescence polarization; Potency, µM (series often up to 57.1 µM), inactives show top-dose activity change, negative = inhibition, actives largely listed as inhibitors; shares compounds with VDR inhibitor; note: potency is the fitted concentration of half-maximal effect
# VDR bla: inhibits human VDR in beta-lactamase reporter cells | shares compounds with VDR inhibitor | VDR beta-lactamase reporter cells, FRET ratio; cells co-treated with VDR agonist LG190178 | Potency, µM (doses to about 46.1 µM), without a hit: at the highest dose activity change, negative = inhibition, most hits filed as inhibitors | actives 23% (n = 840) | AID 602202; note: potency is the fitted concentration of half-maximal effect; % is set by controls: 0 for no effect and ±100 for the full control effect
# VDR viability: cell toxicity, VDR inhibitor hit counter-screen; Potency, µM (titrated, usually from 48.3 µM), for inactives: at the top dose activity change, negative = cytotoxicity, most hits filed as cytotoxic; shares compounds with VDR inhibitor; AID 602204; actives 18% (n = 840); cytotoxicity counter-screen, cell viability, qHTS;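 note: potency is the fitted concentration of half-maximal effect; plate controls were DMSO for no effect and high-concentration cycloheximide for full effect; nearly all actives have a fitted effect of over 75% in size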
# The depositor's hits bear a star; ? = inconclusive; / = no result given; ! = not active in a repeat. Unless noted, calls come from the whole dose curve; as a rule, active = well fitted curve in the direction sought with a large enough effect; inconclusive = small, poorly fitted or top-dose-only effect, or another doubt; inactive = no such curve, though single readings can be large; an effect the other way counts as inactive or inconclusive.
SMILES,VDR inhibitor,Rango release inh,PI5P4Ka inh,GCN5L2 inh,Rango-impB inh,PLK1 PBD inh,VDR confirm,VDR FP fluor,VDR bla,VDR viability,others
CCC(C)(C)c1nnc(NC(=O)C2CCN(C(=O)c3ccco3)CC2)s1,50µM*,-9%,?,-28%,-1%,2.4µM*,6.7*,?,-12%,4%,
CS(=O)(=O)c1nc(-c2ccc(F)cc2)cc(C(F)(F)F)n1,7.9µM*,8%,-3,0%,2%,24µM*,19*,?,?,?,
C=CC(C)(C)c1[nH]c2ccccc2c1C1=C(O)C(=O)C(c2c[nH]c3c(CC=C(C)C)cccc23)=C(O)C1=O,18µM*,/,/,16µM*,/,/,/,/,/,/,USP1 UbRho=?
CC1(C)CCC2=C(O1)c1ccccc1C(=O)C2=O,8.9µM*,/,/,-15%,/,/,14*,11µM*,?,24µM*!,USP1 UbRho=8.3µM*
O=C(CCN1CCc2ccccc2CC1)c1ccc2c(c1)OCCO2,?,3%,/,-2%,0%,13µM*,13*,11µM*,?,?,
CCCOc1ccc(Cl)cc1/C=C1/C(=O)ON=C1C,25µM*,-19%,-9,-9%,13%,2.4µM*,11*,3.5µM*,13%,?,
COc1ccc(-c2cc(C(F)(F)F)nc(S(C)(=O)=O)n2)cc1,40µM*,-13%,0,-2%,-11%,?,18*,28µM*,?,?,
C#CCOc1c(Cl)cc(/C=C2/C(=O)ON=C2C)cc1OCC,?,2%,-10,-8%,-5%,6µM*,7.9*,7.9µM*,-4%,10%,
CCOC(=O)CSC1=NC(=O)/C(=C\c2ccc(Cl)cc2)S1,79µM*,-16%,?,-1%,6%,0.84µM*,8.4*,75%,?,?,
COc1ccc(N2C(=O)CC(Sc3nccc(C)n3)C2=O)cc1 (stereo not drawn),7%,-7%,-6,1%,-1%,-6%,/,/,/,/,
Cc1ccc(NC(=O)c2nc(S(=O)(=O)Cc3ccccc3F)ncc2Cl)cc1,/,/,/,/,/,/,1.6*,1.4µM*,16µM*,?,
O=C(Cn1cnc2scc(-c3ccc(F)cc3)c2c1=O)N1CCOCC1,9%,4%,-8,0%,2%,2%,/,/,/,/,
CN(Cc1ccco1)c1ncncc1-c1cccc(C#N)c1,?,/,/,-4%,/,/,/,/,/,/,
Nc1c(C(=O)Nc2cccc(F)c2)c2ccccn2c1C(=O)c1ccccc1,0%,/,/,-2%,/,/,/,/,/,/,
COc1cccc([C@@H]2Oc3ccc(OC)cc3C[C@H]2OC(=O)N[C@H]2CCCc3ccccc32)c1,0%,/,/,/,/,/,/,/,/,/,
O=C(O)Cn1nc(-c2ccccc2)oc1=O,4%,13%,-4,-4%,1%,0%,/,/,/,/,
O=S(=O)(c1ccccc1)N1CCC[C@@]2(CCN(c3cccc(-c4ccccc4)c3)C2)C1,-30%,/,/,-7%,/,/,/,/,/,/,
CC(=O)c1cccc(NC(=O)N2CCCC2C(=O)Nc2cccc(C)c2)c1 (stereo not drawn),-1%,22%,-1,-1%,2%,-1%,/,/,/,/,
CC(=O)Oc1oc(-c2ccccc2)nc1C=Nc1ccccc1,40µM*,21%,-4,1%,3%,?,11*,13µM*,18%,-23%,
COc1ccc(N=Cc2nc(-c3ccccc3)oc2OC(=O)c2ccccc2)cc1,40µM*,?,4,-8%,?,?,9.5*,?,2%,6%,
CC(C)c1ccc(/C=c2\sc3nc(-c4ccncc4)nn3c2=O)cc1,22µM*,2%,-2,1%,1%,-30%,2.7*,?,-7%,18%,
Cc1onc(-c2ccccc2Cl)c1C(=O)N1CCN(C=O)CC1,21%,-9%,0,-5%,-2%,1%,/,/,/,/,
COc1ccc(NC(=O)c2ccc3c(c2)NC(=O)CS3)cc1,-5%,-1%,-1,-4%,2%,10%,/,/,/,/,
COc1cccc(C(=O)NNC(=O)c2ccccc2)c1,-2%,-28%,-1,-1%,-2%,4%,/,/,/,/,
Cc1cccc2c1NC(=O)/C2=C\C(=O)c1cccs1,?,-9%,-17,-8%,1%,-27%,6.3*,8.9µM*,23µM*,30µM*,
